# According to ChEMBL document CHEMBL1157539, “Thousands of chemical starting points for antimalarial lead identification” (Nature, 2010):
# Legend:
# Type in all cases: functional
# Plasmodium falciparum [1] = assay: GSK_TCMDC: Inhibition of Plasmodium falciparum 3D7 in whole red blood cells, using parasite LDH activity as an index of growth. Test compounds present at 2uM
# Plasmodium falciparum [2] = assay: GSK_TCMDC: Inhibition of Plasmodium falciparum Dd2 in whole red blood cells, using parasite LDH activity as an index of growth. Test compounds present at 2uM
# HepG2 = assay: GSK_TCMDC: Percent inhibition of human HepG2 cell line. Test compounds present at 10uM.
SMILES,Inhibition (Plasmodium falciparum [1]) [%],Inhibition (Plasmodium falciparum [2]) [%],Inhibition (HepG2) [%]
O=C(/C=C/c1ccc(Cl)c(Cl)c1)NC1CCC(CN2CCC(c3c[nH]c4ccccc34)CC2)CC1 (stereo not given),100,85,27
C=CC12CCN(CC1)C(C(O)c1ccnc3ccc(OC)cc13)C2 (stereo not given),–,72,0
Oc1ccc(CN2CCN(CCOC(c3ccccc3)c3ccccc3)CC2)cc1Cl,98,77,7
O=C(/C=C/c1ccc(Cl)c(Cl)c1)Nc1cccc(CN2CCC(c3c[nH]c4ccc(O)cc34)CC2)c1,100,90,11
CCCCCCCCNCC(O)c1ccc(Cl)c(Cl)c1.Cl (stereo not given),99,87,0
Cc1cc(O)cc2c(C3CCN(CC4CCC(NC(=O)/C=C/c5ccccc5Cl)CC4)CC3)c[nH]c12 (stereo not given),99,84,21
CC(=O)Nc1ccc(OCCN(CC(C)C)c2ccc(C#N)c(C(F)(F)F)c2)c(Cl)c1,94,94,13
